# The source made the active and inactive calls.
# Assays:
# Albumin (Bos taurus) = Albumin (Bos taurus) (UniProt P02769); assay: compounds binding labelled BSA control protein – biochemical, small-molecule microarray, Alexa647 label, 635/667 nm fluorescence, artefact control for SMM control protein annotation, profiling panel (AID 1118); conditions: BSA-A647 binding, fluorescence 635 nm, higher = more signal;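 further: score merges 667 nm emission intensity and signal-to-noise per printed compound spot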
# [1] = probe aXIP binding to arrayed compounds – biochemical, NeuroSMM set, 635/667 nm fluorescence, primary screen (AID 1119); conditions: small-molecule microarray, higher = more signal, called active from +8 up or from −8 down;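 further: probe is the protein aXip251-270 applied at 1 µg/mL to compound-printed slides; binding of probe to printed compounds measured as 667 nm fluorescence plus signal to noise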
# [2] = probe aNOTCH3 binding on compound microarray – biochemical, small-molecule microarray, 635/667 nm fluorescence, primary screen (AID 1120); conditions: higher = more signal;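 further: probe is a biotin-tagged antibody raised against NOTCH3 rather than NOTCH3 protein; score merges spot fluorescence near 667 nm with spot signal to noise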
# [3] = probe aNOTCH2 binding on compound microarray – biochemical, small-molecule microarray, 635/667 nm fluorescence, primary screen (AID 1121); conditions: higher = more signal;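 further: score merges feature fluorescence read at 667 nm with its signal to noise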
# [4] = target: Carbonic anhydrase 2 (Homo sapiens) (UniProt P00918); assay: compounds binding carbonic anhydrase 2 – biochemical, small-molecule microarray, Alexa647-labelled CAII, profiling panel (AID 1122); conditions: CAII-A647 binding fluorescence, higher = more signal
# [5] = COS7 lysate on small-molecule microarray, probe aHis, 635 nm (AID 1123); conditions: COS7 cell lysate, fluorescence, higher = more signal;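 further: z-score combines 667nm fluorescence intensity with signal-to-noise per printed compound spot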
# [6] = probe aLAP1 signal on lysate-treated microarray – cell lysate, small-molecule microarray, COS7 lysate, primary screen (AID 1124); conditions: probe aLAP1, fluorescence, higher = more signal;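 further: lysate comes from COS7 cells expressing LAP1 and is applied at 0.3 µg/mL; score merges spot fluorescence near 667 nm with signal-to-noise over triplicate slides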
# Sam68 (KHDRBS1) = assay: compounds binding KHDRBS1 protein – biochemical, small-molecule microarray, 635 nm fluorescence, primary screen (AID 1125); conditions: higher = more signal;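 further: score merges 667 nm channel intensity with signal to noise over triplicate slides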
# [7] = test system: Chordin-like protein 2 (CHRDL2); assay: compounds binding chordin-like 2 – biochemical, small-molecule microarray, 635 nm fluorescence, primary screen (AID 1126); conditions: fluorescence 635 nm, higher = more signal;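 further: printed compound slides probed with Chrdl2 protein at 4 µg/mL for 1 h at 4 C; score merges 667 nm emission intensity with signal to noise over three replicate slides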
# [8] = target: Concanavalin-A (Canavalia ensiformis) (UniProt P02866); assay: compounds binding concanavalin A lectin – biochemical, small-molecule microarray, Alexa647 label, 635 nm, artefact control for SMM control protein annotation, primary screen (AID 1127); conditions: ConA-A647 binding fluorescence, higher = more signal;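 further: z combines 667 nm emission intensity with signal-to-noise across three replicate slides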
# [9] = compounds binding Alexa647 anti-His antibody – biochemical, small-molecule microarray, 635 nm fluorescence, artefact control for SMM control protein annotation, primary screen (AID 1128); conditions: higher = more signal;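 further: score merges feature fluorescence with signal-to-noise for each printed compound spot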
# [10] = test system: Human papillomavirus type 1a E7 protein (residues 1-88); assay: HPV1a E7 small-molecule binders, primary screen, biochemical, small-molecule microarray, residues 1-88, 635 nm (AID 1129); conditions: small-molecule microarray binding, fluorescence 635 nm; higher = more signal
# [11] = target: Focal adhesion kinase 1 (Homo sapiens) (UniProt Q05397); assay: PTK2 protein binding on printed compound slides – biochemical, small-molecule microarray, 635/667 nm fluorescence, BSA, DTT, primary screen (AID 1130); conditions: 635 nm fluorescence, higher = more signal;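 further: composite of spot emission at 667 nm and signal to noise over triplicate slides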
# [12] = test system: Fibrinogen (Alexa647-labelled); assay: Alexa647-fibrinogen binding to printed small molecules – biochemical, small-molecule microarray, 635/667 nm fluorescence, artefact control for SMM control-protein annotation, profiling panel (AID 1131); conditions: fibrinogen-A647 binding fluorescence, higher = more signal;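 further: z-score merges 667 nm fluorescence with per-spot signal-to-noise over triplicate slides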
# [13] = target: Follistatin (Homo sapiens) (UniProt P19883); assay: FST protein binding to printed compounds – biochemical, small-molecule microarray, 635/667 nm fluorescence, primary screen (AID 1132); conditions: 635 nm fluorescence, higher = more signal
# [14] = target: Fibroblast growth factor 2 (Homo sapiens) (UniProt P09038); assay: basic fibroblast growth factor binding to printed compounds – biochemical, small-molecule microarray, 635/667 nm fluorescence, primary screen (AID 1133); conditions: FGF2, fluorescence 635/667, higher = more signal
# [15] = JC-1 mitochondrial potential readout, lung cancer cells – cell-based, A549, JC-1 fluorescence, basal, 24 h, 100 nL, profiling panel (AID 1138); conditions: higher = more signal;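 further: A549 lung adenocarcinoma cells under basal conditions with no added stimulus; test concentration not given here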
# Lefty1 = Lefty1 protein binding to printed compounds – biochemical, small-molecule microarray, 635/667 nm fluorescence, primary screen (AID 1139); conditions: fluorescence 635/667, higher = more signal
# [16] = test system: wheat germ agglutinin (Triticum aestivum), Alexa647-labelled; assay: Alexa647-WGA lectin binding to printed small molecules – biochemical, small-molecule microarray, 635/667 nm fluorescence, artefact control for SMM control-protein annotation, profiling panel (AID 1140); conditions: WGA-A647 binding, 635 nm fluorescence, higher = more signal;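 further: score merges 667 nm feature emission with signal to noise over triplicate slides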
# [17] = target: Luciferin 4-monooxygenase (Photinus pyralis) (UniProt P08659); assay: inhibition of purified Photinus pyralis luciferase – biochemical, luminescence, purified enzyme, 2006 set, primary screen (AID 1141); conditions: purified firefly luciferase, SteadyGlo luminescence, 30 min; higher = more signal, called active from +8 up or from −8 down;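 further: cell-free assay with purified firefly luciferase at 100 ng per well in PBS; test concentration not given here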
# Sequence of Luciferin 4-monooxygenase (Photinus pyralis) (P08659 whole entry, looked up): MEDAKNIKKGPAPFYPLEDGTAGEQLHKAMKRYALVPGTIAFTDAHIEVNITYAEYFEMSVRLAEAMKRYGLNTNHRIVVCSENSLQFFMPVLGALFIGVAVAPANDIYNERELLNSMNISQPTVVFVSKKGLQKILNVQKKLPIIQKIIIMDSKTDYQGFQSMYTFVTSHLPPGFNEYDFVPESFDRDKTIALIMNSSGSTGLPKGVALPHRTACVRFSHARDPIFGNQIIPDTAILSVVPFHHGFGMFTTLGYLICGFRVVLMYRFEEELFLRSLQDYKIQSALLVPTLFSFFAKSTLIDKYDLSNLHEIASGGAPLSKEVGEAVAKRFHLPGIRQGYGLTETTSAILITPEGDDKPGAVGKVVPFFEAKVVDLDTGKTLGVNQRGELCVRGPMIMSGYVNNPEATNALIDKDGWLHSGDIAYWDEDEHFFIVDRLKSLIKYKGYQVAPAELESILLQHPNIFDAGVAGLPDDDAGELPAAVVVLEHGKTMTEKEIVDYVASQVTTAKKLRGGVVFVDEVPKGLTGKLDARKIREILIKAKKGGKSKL
# Sequence of Fibroblast growth factor 2 (Homo sapiens) (P09038 whole entry, looked up): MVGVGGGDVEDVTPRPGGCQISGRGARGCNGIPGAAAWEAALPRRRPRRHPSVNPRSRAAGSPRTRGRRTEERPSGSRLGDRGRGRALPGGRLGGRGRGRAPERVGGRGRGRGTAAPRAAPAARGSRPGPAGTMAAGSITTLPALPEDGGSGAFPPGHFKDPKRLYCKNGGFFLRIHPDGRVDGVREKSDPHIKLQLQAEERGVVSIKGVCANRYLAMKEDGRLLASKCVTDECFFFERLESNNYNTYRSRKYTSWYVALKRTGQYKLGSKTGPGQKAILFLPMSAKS
# Sequence of Focal adhesion kinase 1 (Homo sapiens) (Q05397 whole entry, looked up): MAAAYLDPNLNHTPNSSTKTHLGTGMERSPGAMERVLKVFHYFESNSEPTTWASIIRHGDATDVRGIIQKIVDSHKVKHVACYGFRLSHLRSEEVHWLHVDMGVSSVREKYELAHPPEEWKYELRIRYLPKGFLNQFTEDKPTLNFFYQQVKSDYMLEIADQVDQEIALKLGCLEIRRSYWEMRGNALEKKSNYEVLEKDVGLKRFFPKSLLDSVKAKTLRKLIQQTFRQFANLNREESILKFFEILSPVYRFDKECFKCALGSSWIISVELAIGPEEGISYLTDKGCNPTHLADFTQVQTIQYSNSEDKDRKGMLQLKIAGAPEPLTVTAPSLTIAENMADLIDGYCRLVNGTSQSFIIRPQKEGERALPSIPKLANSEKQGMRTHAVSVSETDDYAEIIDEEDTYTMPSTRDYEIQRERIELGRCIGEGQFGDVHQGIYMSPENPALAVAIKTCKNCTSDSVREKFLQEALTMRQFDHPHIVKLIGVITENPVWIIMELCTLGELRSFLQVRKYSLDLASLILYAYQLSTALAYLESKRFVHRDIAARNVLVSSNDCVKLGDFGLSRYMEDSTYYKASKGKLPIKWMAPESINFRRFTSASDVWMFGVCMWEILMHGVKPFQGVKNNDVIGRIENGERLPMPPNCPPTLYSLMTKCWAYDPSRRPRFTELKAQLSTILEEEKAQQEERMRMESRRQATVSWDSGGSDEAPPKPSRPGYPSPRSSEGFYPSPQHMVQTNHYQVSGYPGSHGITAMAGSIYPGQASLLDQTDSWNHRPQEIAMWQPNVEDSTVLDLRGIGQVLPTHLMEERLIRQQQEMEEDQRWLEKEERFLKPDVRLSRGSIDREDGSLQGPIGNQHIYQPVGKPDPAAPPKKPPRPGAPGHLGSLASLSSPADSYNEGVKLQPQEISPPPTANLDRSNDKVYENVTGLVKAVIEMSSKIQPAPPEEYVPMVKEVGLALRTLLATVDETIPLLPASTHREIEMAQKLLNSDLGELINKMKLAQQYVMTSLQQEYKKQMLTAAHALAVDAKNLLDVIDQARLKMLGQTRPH
# Sequence of Albumin (Bos taurus) (P02769 whole entry, looked up): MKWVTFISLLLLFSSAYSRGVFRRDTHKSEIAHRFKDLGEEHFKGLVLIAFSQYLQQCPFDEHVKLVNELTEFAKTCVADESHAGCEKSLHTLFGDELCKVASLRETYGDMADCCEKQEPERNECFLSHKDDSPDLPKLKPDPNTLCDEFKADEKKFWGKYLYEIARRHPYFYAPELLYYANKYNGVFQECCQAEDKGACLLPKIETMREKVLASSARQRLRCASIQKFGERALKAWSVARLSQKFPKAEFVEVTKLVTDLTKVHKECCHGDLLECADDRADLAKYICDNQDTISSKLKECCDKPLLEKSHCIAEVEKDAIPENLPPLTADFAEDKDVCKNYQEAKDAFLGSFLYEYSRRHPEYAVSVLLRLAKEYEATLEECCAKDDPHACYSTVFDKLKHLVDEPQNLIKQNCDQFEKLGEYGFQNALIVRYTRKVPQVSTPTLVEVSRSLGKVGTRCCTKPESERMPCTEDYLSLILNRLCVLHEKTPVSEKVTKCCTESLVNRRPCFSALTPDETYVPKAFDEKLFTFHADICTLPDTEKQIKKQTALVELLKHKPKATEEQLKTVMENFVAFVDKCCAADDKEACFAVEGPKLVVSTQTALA
# Sequence of Concanavalin-A (Canavalia ensiformis) (P02866 whole entry, looked up): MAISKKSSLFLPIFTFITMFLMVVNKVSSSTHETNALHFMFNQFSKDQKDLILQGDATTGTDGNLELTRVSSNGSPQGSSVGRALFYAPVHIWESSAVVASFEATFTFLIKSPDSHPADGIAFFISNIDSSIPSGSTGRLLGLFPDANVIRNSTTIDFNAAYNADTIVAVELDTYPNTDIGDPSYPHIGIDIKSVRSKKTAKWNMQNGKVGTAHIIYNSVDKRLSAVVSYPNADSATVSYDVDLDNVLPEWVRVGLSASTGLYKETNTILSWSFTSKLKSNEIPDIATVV
# Sequence of Follistatin (Homo sapiens) (P19883 whole entry, looked up): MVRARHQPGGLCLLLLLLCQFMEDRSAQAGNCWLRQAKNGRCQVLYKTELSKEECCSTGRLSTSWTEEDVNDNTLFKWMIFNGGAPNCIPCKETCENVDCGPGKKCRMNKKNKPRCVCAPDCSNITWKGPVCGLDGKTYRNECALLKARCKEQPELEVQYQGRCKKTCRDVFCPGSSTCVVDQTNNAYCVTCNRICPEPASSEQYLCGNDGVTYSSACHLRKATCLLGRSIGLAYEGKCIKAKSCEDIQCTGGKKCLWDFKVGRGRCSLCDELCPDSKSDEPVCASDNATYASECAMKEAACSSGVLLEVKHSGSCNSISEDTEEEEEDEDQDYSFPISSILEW
Compound,composite z-score (Albumin (Bos taurus)),composite Z-score [1],composite z-score [2],composite z-score [3],composite z-score [4],composite z-score [5],composite z-score [6],composite z-score (Sam68 (KHDRBS1)),composite z-score [7],composite z-score [8],composite z-score [9],composite z-score [10],composite z-score [11],composite z-score [12],composite z-score [13],composite z-score [14],z-score [15],composite z-score (Lefty1),composite z-score [16],z-score [17]
COCCOC(=O)N1C(=O)[C@@]2(c3cc(C#CC4(O)CCCCCC4)ccc31)[C@H](c1ccccc1OCCO)N1[C@H](c3ccccc3)[C@H](c3ccccc3)OC(=O)[C@H]1[C@@H]2C(=O)N1CCN(c2ncccn2)CC1,0.781,-0.291 (inactive),-0.0313,-0.0432,0.596,1.12,0.384,1.29,0.336,1.09,0.701,1.05,0.782,0.662,1.19,0.846,-1.13,0.702,0.764,-1.04 (inactive)
CC(C)NC(=O)[C@@]1(c2ccc([N+](=O)[O-])cc2)CC(=O)N(C2CCCCC2)[C@@H]1c1ccc(CO)cc1I,0.0092,0.691 (inactive),-0.0647,0.083,0.421,1.27,0.321,0.93,-0.589,0.347,-0.0568,1.15,0.52,-0.517,-0.315,-0.331,2.97,-0.491,-0.0784,-1.11 (inactive)
N#Cc1ccc(NN2C(C(O)C(c3ccccc3)c3ccccc3)C=CC3C(=O)N(c4ccccc4)C(=O)C32)cc1 (stereo not given),0.983,-0.442 (inactive),0.673,0.11,0.407,2.95,-0.0751,1.3,-0.558,1.17,0.238,1.26,0.545,1.01,0.337,-0.469,1.49,-0.0452,1.4,0.523 (inactive)
COC(=O)C(CC#Cc1ccc2c(c1)[C@]1(C(=O)N2)[C@H](c2ccc(OCCO)cc2)N2[C@H](c3ccccc3)[C@H](c3ccccc3)OC(=O)[C@H]2[C@@H]1C(=O)N1CCc2cc(OC)c(OC)cc2C1)C(=O)OC,0.863,-0.527 (inactive),0.407,-0.0326,0.542,2.04,0.397,1.31,0.547,1.15,0.857,1.2,0.343,1,1.41,1.57,-1.26,1.36,0.423,-0.465 (inactive)
COc1cc(Br)cc(C(O)C2C=CC3C(=O)N(C)C(=O)C3N2N2CCCCC2)c1OC (stereo not given),0.435,1.94 (inactive),-0.165,-0.0708,0.707,1.28,0.112,-0.309,-1.39,0.18,0.286,0.665,0.446,-0.83,-1.02,-1.38,-0.85,-1.12,-0.0965,-0.141 (inactive)
[N-]=[N+]=NCc1ccccc1[C@@H]1OC(c2ccc(OCCCO)cc2)=N[C@]1(Cc1ccccc1)C(=O)NCC(O)CO (stereo not given in full),1.05,1.57 (inactive),0.271,0.109,0.546,3.09,1.18,1.22,-0.549,0.306,1.9,1.19,0.443,0.958,0.973,1.52,0.529,-1.3,0.718,-0.0075 (inactive)
COCC(=C=CC[C@@H](O)c1cccc(OCCO)c1)C[C@@H](O)c1ccccn1,0.254,0.745 (inactive),0.0979,-0.14,0.744,0.486,1.73,0.338,0.188,0.218,-0.252,0.467,-0.32,0.263,0.868,0.392,1.53,1.24,0.0688,-1.16 (inactive)

# From PubChem BioAssay
